Results reported in PubChem BioAssay (NCATS).
Several values for one entry are separate records, joined by “and”; a condition that tells them apart may be missing. Identical values can stand only once. Records with an inconclusive call do not appear. Activity calls are given as the source filed them. The call rests on the fitted dose curve; in most records, active means well fitted cell-killing curve with a large enough effect; inconclusive means small, poorly fitted or top-dose-only effect; inactive means flat fitted curve, though single readings scatter.

Assay: Cell Viability - LYMP2-014 (AID 983); further: nearly all actives have a fitted effect of over 50% in size;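 on activity change, negative = cytotoxicity: plate controls were DMSO only for no effect and 92 µM tetraoctylammonium bromide for full effect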
Conditions: LYMP2-014 lymphoblastoid cells, viability qHTS; series mostly up to 92.2 µM; activity change, negative = cytotoxicity: at the top concentration
Procedure, shortened: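 LYMP2-014 human lymphoblastoid cells, 2500/well, treated 24 h at 37 C in complete medium; viability by CellTiter-Glo ATP luminescence after 30 min at room temperature. AC50 from Hill fits of qHTS concentration-response; tetraoctylammonium bromide positive control.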
Potency means the concentration at half of the fitted maximal effect.

Row | SMILES | activity change, negative = cytotoxicity | Potency
1 | S=C=S | -9.09% (inactive) | –
2 | CCCCCCCCOC(=O)c1ccccc1C(=O)OCCCCCCCC | 0.79% (inactive) | –
3 | C=CCN=C=S | 15.4% (inactive) | –
4 | NNC(N)=O | 6% (inactive) | –
5 | O=C(O)C(Cl)(Cl)Cl | – | inactive
6 | [O]=[Cd] | -3.49% (inactive) | –
7 | O=C1CCO1 | 0.333% (inactive) | –
8 | COc1ccc2c(c1OC)C(=O)OC2C1c2cc3c(cc2CCN1C)OCO3 (centres undefined) | -3.21% (inactive) | –
9 | Clc1ccccc1Cl | -8.57% (inactive) | –
10 | [Cl-].[Cl-].[Hg+2] | – | 12.6 µM (active)
11 | C[C@H]1CC[C@@H]2[C@@H](C)[C@H]3[C@H](C[C@H]4[C@@H]5CC=C6CC(O[C@@H]7O[C@H](CO)[C@H](O)[C@H](O[C@@H]8O[C@H](CO)[C@@H](O)[C@H](O)[C@H]8O)[C@H]7O[C@H]7O[C@@H](C)[C@H](O)[C@@H](O)[C@H]7O)CC[C@]6(C)[C@H]5CC[C@]34C)N2C1 (some centres undefined) | – | 50.1 µM (active)
12 | COC1=CC(=O)O[C@@H](/C=C/c2ccccc2)C1 | -0.464% (inactive) | –
13 | CC(C)Nc1ccc(Nc2ccccc2)cc1 | – | 39.8 µM (active)
14 | C[C@]12CCC(=O)C[C@@H]1CC[C@@H]1[C@@H]2CC[C@]2(C)[C@@H](O)CC[C@@H]12 | -3.86% (inactive) | –
15 | ClC(Cl)(Cl)Cl | – | inactive
16 | O=Cc1ccco1 | -3.19% (inactive) | –
17 | ClC=C(Cl)Cl | 1.13% (inactive) | –
18 | CC(C)CCON=O | -13.2% (inactive) | –
19 | Oc1cc(Cl)c(Cl)cc1Cl | -12.5% (inactive) | –
20 | O=C1C=CC(=O)C=C1 | -15.6% (inactive) | –
21 | CCCCCl | 0.598% (inactive) | –
22 | C[C@H]1CCC[C@H](O)CCCCCc2cc(O)cc(O)c2C(=O)O1 | -1.8% (inactive) | –
23 | O=[N+]([O-])c1ccc(F)c([N+](=O)[O-])c1 | -19.8% (inactive) | –
24 | O=C1C2CC=CCC2C(=O)N1SC(Cl)(Cl)Cl (centres undefined) | – | 5.01 µM (active) and 6.31 µM (active)
25 | O=C/C=C/c1ccccc1 | – | inactive
26 | O=[N+]([O-])c1ccccc1 | -5.96% (inactive) | –
27 | CCOC(=O)c1ccccc1C(=O)OCC | – | inactive
28 | [O]=[Cr](=[O])([OH])[O][Cr](=[O])(=[O])[OH] | – | 12.6 µM (active) and 15.8 µM (active) and 10 µM (active)
29 | O=CC=O | -5.04% (inactive) | –

Assay: Cell Viability - LYMP2-016 (AID 984); further: nearly all actives have a fitted effect of over 55% in size; on activity change, negative = cytotoxicity: on the % scale 0 is the no-effect control and ±100 the full control effect
Conditions: LYMP2-016 lymphoblastoid cell viability, qHTS; series mostly up to 92.2 µM; activity change, negative = cytotoxicity: at the top concentration
Procedure, shortened: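 Human lymphoblastoid cells (LYMP2-016), 2500/well in complete medium, preincubated 5 hr at 37 C, then compound-treated 24 hr at 37 C. Intracellular ATP read by CellTiter-Glo luminescence after 30 min at room temperature; AC50 from Hill-equation concentration-response fits.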

Row | SMILES | activity change, negative = cytotoxicity | Potency
30 | S=C=S | -7.12% (inactive) | –
31 | CCCCCCCCOC(=O)c1ccccc1C(=O)OCCCCCCCC | -7.85% (inactive) | –
32 | C=CCN=C=S | -6.14% (inactive) | –
33 | NNC(N)=O | -8.97% (inactive) | –
34 | O=C(O)C(Cl)(Cl)Cl | – | inactive
35 | [O]=[Cd] | 2.66% (inactive) | –
36 | O=C1CCO1 | -5.75% (inactive) | –
37 | COc1ccc2c(c1OC)C(=O)OC2C1c2cc3c(cc2CCN1C)OCO3 (centres undefined) | -10.9% (inactive) | –
38 | Clc1ccccc1Cl | -5.97% (inactive) | –
39 | COC1=CC(=O)O[C@@H](/C=C/c2ccccc2)C1 | -13% (inactive) | –
40 | CC(C)Nc1ccc(Nc2ccccc2)cc1 | – | 31.6 µM (active)
41 | C[C@]12CCC(=O)C[C@@H]1CC[C@@H]1[C@@H]2CC[C@]2(C)[C@@H](O)CC[C@@H]12 | -3.97% (inactive) | –
42 | ClC(Cl)(Cl)Cl | – | inactive
43 | O=Cc1ccco1 | 1.61% (inactive) | –
44 | ClCC1CO1 (centres undefined) | -25.1% (inactive) | –
45 | ClC=C(Cl)Cl | 5.38% (inactive) | –
46 | CC(C)CCON=O | 3.55% (inactive) | –
47 | Oc1cc(Cl)c(Cl)cc1Cl | -8.13% (inactive) | –
48 | O=C1C=CC(=O)C=C1 | -24.9% (inactive) | –
49 | CCCCCl | -3.37% (inactive) | –
50 | C[C@H]1CCC[C@H](O)CCCCCc2cc(O)cc(O)c2C(=O)O1 | -12.8% (inactive) | –
51 | O=[N+]([O-])c1ccc(F)c([N+](=O)[O-])c1 | -28.1% (inactive) | –
52 | O=C1C2CC=CCC2C(=O)N1SC(Cl)(Cl)Cl (centres undefined) | – | 5.01 µM (active) and 7.94 µM (active)
53 | O=C/C=C/c1ccccc1 | – | inactive
54 | O=[N+]([O-])c1ccccc1 | -5.23% (inactive) | –
55 | CCOC(=O)c1ccccc1C(=O)OCC | – | inactive
56 | [O]=[Cr](=[O])([OH])[O][Cr](=[O])(=[O])[OH] | – | 10 µM (active) and 12.6 µM (active)
57 | O=CC=O | -1% (inactive) | –

Assay: Cell Viability - LYMP2-018 (AID 985);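 further: compound exposure lasted 24 hr at 37 °C; nearly all actives have a fitted effect of over 50% in size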;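 on activity change, negative = cytotoxicity: plate controls were DMSO only for no effect and tetraoctylammonium bromide at 92 µM for full effect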
Conditions: LYMP2-018 lymphoblastoid cells, viability (qHTS); series mostly up to 92.2 µM; activity change, negative = cytotoxicity: at the top concentration
Procedure, shortened: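 Human lymphoblastoid LYMP2-018 cells, 2500/well, settled 5 hr at 37 C then exposed to compound 24 hr at 37 C; intracellular ATP measured by CellTiter-Glo luminescence. AC50 from Hill-equation concentration-response fits.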

Row | SMILES | activity change, negative = cytotoxicity | Potency
58 | S=C=S | 0.491% (inactive) | –
59 | CCCCCCCCOC(=O)c1ccccc1C(=O)OCCCCCCCC | -19.6% (inactive) | –
60 | C=CCN=C=S | -1.2% (inactive) | –
61 | NNC(N)=O | 2.13% (inactive) | –
62 | O=C(O)C(Cl)(Cl)Cl | – | inactive
63 | [O]=[Cd] | -8.49% (inactive) | –
64 | O=C1CCO1 | 0.762% (inactive) | –
65 | COc1ccc2c(c1OC)C(=O)OC2C1c2cc3c(cc2CCN1C)OCO3 (centres undefined) | 2.09% (inactive) | –
66 | Clc1ccccc1Cl | -5.42% (inactive) | –
67 | [Cl-].[Cl-].[Hg+2] | – | 5.01 µM (active)
68 | COC1=CC(=O)O[C@@H](/C=C/c2ccccc2)C1 | 8.51% (inactive) | –
69 | CC(C)Nc1ccc(Nc2ccccc2)cc1 | – | 20 µM (active)
70 | C[C@]12CCC(=O)C[C@@H]1CC[C@@H]1[C@@H]2CC[C@]2(C)[C@@H](O)CC[C@@H]12 | -10.2% (inactive) | –
71 | ClC(Cl)(Cl)Cl | – | inactive
72 | O=Cc1ccco1 | 2.86% (inactive) | –
73 | ClC=C(Cl)Cl | -5.05% (inactive) | –
74 | CC(C)CCON=O | -17.4% (inactive) | –
75 | Oc1cc(Cl)c(Cl)cc1Cl | -4.39% (inactive) | –
76 | CCCCCl | -9.26% (inactive) | –
77 | C[C@H]1CCC[C@H](O)CCCCCc2cc(O)cc(O)c2C(=O)O1 | -13.7% (inactive) | –
78 | CC(C)(C)c1cc(O)ccc1O | – | 50.1 µM (active)
79 | O=C1C2CC=CCC2C(=O)N1SC(Cl)(Cl)Cl (centres undefined) | – | 3.98 µM (active) and 7.94 µM (active)
80 | O=C/C=C/c1ccccc1 | – | inactive
81 | O=[N+]([O-])c1ccccc1 | -7.62% (inactive) | –
82 | CCOC(=O)c1ccccc1C(=O)OCC | – | inactive
83 | [O]=[Cr](=[O])([OH])[O][Cr](=[O])(=[O])[OH] | – | 7.94 µM (active) and 12.6 µM (active)
84 | O=CC=O | -3.21% (inactive) | –
